Unmarked numbers belong to inactive results. Calls of active or inactive are those of the source. The call rests on the fitted dose curve; in most records, active means well fitted activation curve with a large enough effect in the repeat runs; inconclusive means weak or mixed curves; inactive means flat fitted curve, though single readings scatter.
Test: Caspase-3/7 induction in CHO-K1 cells by small molecules, qHTS assay (AID 1346980); further: nearly all actives have a fitted effect of over 15% in size
Details: CHO-K1 caspase-3/7 induction, Caspase-Glo luminescence, 17 h; series mostly up to 92.4 µM; caspase-3/7 activation: at the top concentration
Excerpt: National Center for Advancing Translational Sciences [NCATS]
NIH Chemical Genomics Center [NCGC]
U.S. Environmental Protection Agency [EPA]
National Institutes of Environmental Health Sciences [NIEHS]
National Toxicology Program [NTP]
Apoptosis is a process of programmed cell death and plays a central role in the development of multicellular organisms. It is a highly regulated process and induces cell death by activating caspases, which are the members of cysteine aspartic acid-specific protease (caspase) family. Caspases involved in apoptosis are classified by their mechanism of action as initiator caspases (caspase-2, -8, -9 and -10) and executioner caspases (caspase-3, -6, and -7). Inhibition of apoptosis results in number of cancers, autoimmune diseases, inflammatory diseases and viral infection. To identify small molecule compounds that induce apoptosis, a homogeneous, luminescent Caspase-Glo 3/7 assay was used. Wild type CHO-K1 cells were used to screen Tox21 libraries for identifying caspase-3/7 activity inducers.
CHO-K1 cells were dispensed at 1,500 per well in 5uL of culture medium into white solid bottom 1536-well plates (Corning Life Sciences, Corning, NY) using a Multidrop Combi (Thermo Scientific, Waltham, MA) dispenser. The assay plates were incubated at 37 C and 5% CO2 for 5hr, and then 23nL of compounds dissolved in DMSO and positive control were transferred using a Pintool station (Wako, San Diego, CA). The assay plates were incubated at 37C and 5% CO2 for 17hr. For caspase-3/7 activity read, 4uL of Caspase-Glo 3/7 reagent (Promega Corporation, Madison, WI) was added to each well of the assay plates using Flying Reagent Dispenser (FRD, Aurora Discovery, San Diego, CA) and incubated the assay plates at room temperature for 30min. The luminescence signal was quantified using a ViewLux plate reader (Perkin Elmer, Shelton, CT).
On the % scale 0 is the no-effect control and ±100 the full control effect; potency means the concentration at half of the fitted maximal effect.

Which “caspase-3/7 activation” value does the source give for `COc1ccc2sc(C(=O)Nc3nnn[nH]3)c(OC(C)C)c2c1` here?
Its value is 0.171%.

Which “caspase-3/7 activation” value does the source give for `COc1ccccc1OCCNCC(O)COc1cccc2[nH]c3ccccc3c12` (stereo not given) here?
The value was 2.34% [at 42.5 µM].

For `Cc1cn[nH]c1`, which “caspase-3/7 activation” value is on record?
Its value is 0.0595% [at 42.5 µM].

With `C[Si](C)O[Si](C)C` as the compound, how does the “caspase-3/7 activation” value read?
The value was -0.603%.

Which “caspase-3/7 activation” value does the source give for `O=C(Nc1ccc(Cl)c(Cl)c1)c1cc(Cl)cc(Cl)c1O` here?
Its value is -5.83%.

For `C=CC(=O)OCCN(CC)CC`, which “caspase-3/7 activation” value is on record?
The value was -0.773%.

Which “caspase-3/7 activation” value does the source give for `CCOC(/C=C(\C)CCC=C(C)C)OCC` here?
Its value is 1.26%.

With `CC(C)(C)c1cc(/C=C2\SC(=N)NC2=O)cc(C(C)(C)C)c1O` as the compound, how does the “caspase-3/7 activation” value read?
The value was 0.229%.

For `CCN1CCN(c2cc(-c3ccc(F)cc3)c3c(n2)CCCCCC3)CC1`, which caspase-3/7 activation is on record?
The caspase-3/7 activation was 1.46% [at 19 µM].

Which “caspase-3/7 activation” value does the source give for `CN(C)CCN1CCOCC1` here?
The value was -0.903%.

For `O=C(O)c1cccc(Cl)n1`, which “caspase-3/7 activation” value is on record?
Its value is 0.0736%.

For `CCCCC(CC)COC(=O)c1ccc(O)cc1` (stereo not given), which “caspase-3/7 activation” value is on record?
Its value is 0.625%.

With `Cc1ccc(CCn2c3c(c4cc(Cl)ccc42)CN(C)CC3)cn1` as the compound, how does the “caspase-3/7 activation” value read?
Its value is -1.46% [at 42.5 µM].

Which “caspase-3/7 activation” value does the source give for `CCc1ccc(C)nc1` here?
The value was 0.726%.

Which “caspase-3/7 activation” value does the source give for `CC(C)=CCCC(C)CCOC(=O)C(C)C` (stereo not given) here?
The value was -0.0107%.

For `CCCCCCCC(=O)OCC`, which “caspase-3/7 activation” value is on record?
The value was -0.16%.

With `Cc1cc(=O)[nH]c(=O)[nH]1` as the compound, how does the “caspase-3/7 activation” value read?
The value was -1.01%.

For `Cc1ccc(-n2[nH]c(C)c(N=Nc3cccc(-c4cccc(C(=O)O)c4)c3O)c2=O)cc1C`, which “caspase-3/7 activation” value is on record?
The value was 0.0563% [at 42.5 µM].

With `CN(C)CCCN1c2ccccc2CCc2ccccc21` as the compound, how does the Potency read?
Its Potency is “inactive”.

Which Potency does the source give for `C[C@@]12C(=O)OC(=O)[C@]1(C)C1CCC2O1` here?
The Potency was 23.7 µM (active).

With `CC(=O)OC(OC(C)=O)c1ccc([N+](=O)[O-])o1` as the compound, how does the “caspase-3/7 activation” value read?
Its value is -5.52%.

With `CC(=O)Nc1ccc(O)cc1` as the compound, how does the Potency read?
Its Potency is “inactive”.

With `CCCCCCC(C)Nc1ccc(Nc2ccccc2)cc1` (stereo not given) as the compound, how does the “caspase-3/7 activation” value read?
Its value is 2.43%.

Which “caspase-3/7 activation” value does the source give for `C=CC(C)(CCC=C(C)C)OC(=O)/C=C/c1ccccc1` (stereo not given) here?
Its value is 4.24%.

With `CC1(C)C(=O)N(Br)C(=O)N1Br` as the compound, how does the “caspase-3/7 activation” value read?
The value was -0.862%.

Which “caspase-3/7 activation” value does the source give for `c1cc2c3c(c1)ccc1cccc(c13)C2` here?
Its value is 1.18%.

Which “caspase-3/7 activation” value does the source give for `C/C=C/c1ccc(OC)c(OC)c1` here?
Its value is -0.682%.

Which “caspase-3/7 activation” value does the source give for `CCCCOC(=O)C(C)CC` (stereo not given) here?
The value was -0.065%.

With `Cn1cnc2ncnc(N)c21` as the compound, how does the “caspase-3/7 activation” value read?
Its value is 0.106% [at 42.5 µM].

Which “caspase-3/7 activation” value does the source give for `CCN(CC)c1ccc(N)cc1` here?
Its value is 5.36%.

For `CC1=CCC(=O)O1`, which “caspase-3/7 activation” value is on record?
The value was 0.005%.

Which “caspase-3/7 activation” value does the source give for `CCOC(=O)[C@@](C)(N)Cc1ccc(O)c(O)c1` here?
Its value is 9.06% [at 42.5 µM].

For `C=CC/C=C/C/C=C/C/C=C/C`, which “caspase-3/7 activation” value is on record?
Its value is -0.267%.

For `CC(C)=C1CC[C@@H](C)CC1=O`, which “caspase-3/7 activation” value is on record?
Its value is -0.215%.

Which “caspase-3/7 activation” value does the source give for `CC1(C)COCN1` here?
Its value is 0.383%.

With `C=CC(=C)CCC=C(C)C` as the compound, how does the “caspase-3/7 activation” value read?
The value was 0.0876%.

For `COC(=O)CC(C)CCC=C(C)C` (stereo not given), which “caspase-3/7 activation” value is on record?
Its value is 0.957%.

With `CCC(=O)OCCc1ccccc1` as the compound, how does the “caspase-3/7 activation” value read?
Its value is 0.223%.

Which “caspase-3/7 activation” value does the source give for `OCCN1CN(CCO)CN(CCO)C1` here?
Its value is -0.784%.

With `O=C(Oc1ccccc1)c1cccc(C(=O)Oc2ccccc2)c1` as the compound, how does the “caspase-3/7 activation” value read?
The value was -6.09%.
